Screening data: PubChem BioAssay, National Center for Advancing Translational Sciences (NCATS)
Sampled rows, rich in hits. Any-hit rate of the full collection: about 19%.
TDP1 block = inhibitors of human tyrosyl-DNA phosphodiesterase TDP1. Q9NUW8. recombinant TDP1, AlphaScreen DNA substrate cleavage. Potency, µM (series often up to 130 µM), for inactives: at the highest dose activity change, negative = inhibition, usual class: inhibitors. 0.28% of 350,000 active. AID 485290; further: nearly all actives have a fitted effect of over 40% in size
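Recombinant E. coli-expressed Tdp1 (1 nM) preincubated with compound 15 min at RT, then 5'-biotin/3'-phosphotyrosine-FITC DNA substrate (15 nM) added for 5 min. AlphaScreen beads (10 ug/ml) added, 10 min RT; tyrosine-FITC cleavage read as signal loss.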
RORg inh = ROR gamma (mouse) transcription inhibition | Drosophila S2 Gal4-RORgamma UAS-luciferase reporter, 20 h | Potency, µM (titrated, usually from 53.6 µM), inactives show at the top dose activity change, negative = inhibition, actives largely listed as inhibitors | 5.4% of 310,000 active; further: nearly all actives have a fitted effect of over 60% in size
Target sequence (P51450 whole entry, looked up, the tested form may be a part): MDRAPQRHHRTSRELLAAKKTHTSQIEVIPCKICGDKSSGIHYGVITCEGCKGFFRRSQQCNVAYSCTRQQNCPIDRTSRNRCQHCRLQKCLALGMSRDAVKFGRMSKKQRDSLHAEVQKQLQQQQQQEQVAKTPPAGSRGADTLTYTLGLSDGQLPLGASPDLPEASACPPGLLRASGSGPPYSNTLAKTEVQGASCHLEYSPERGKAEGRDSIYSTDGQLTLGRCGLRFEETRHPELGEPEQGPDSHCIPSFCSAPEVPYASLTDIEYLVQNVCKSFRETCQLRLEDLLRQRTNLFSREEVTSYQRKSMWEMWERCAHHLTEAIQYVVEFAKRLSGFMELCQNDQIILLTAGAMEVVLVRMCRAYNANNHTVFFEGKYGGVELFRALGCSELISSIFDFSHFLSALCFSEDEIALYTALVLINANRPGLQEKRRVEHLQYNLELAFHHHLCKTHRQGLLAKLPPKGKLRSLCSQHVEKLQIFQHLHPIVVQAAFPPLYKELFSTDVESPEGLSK
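Read-out: Photinus luciferase luminescence; inhibitors lower reporter signal. Insect Schneider cells with Gal4-ROR gamma fusion under metallothionein promoter, UAS reporter; 700 uM final copper sulfate induction, 20 hr, ambient temperature.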
VP16 counter = counter-screen for ROR gamma inhibitors: Gal4-VP16 reporter; Drosophila S2 Gal4-VP16 UAS-luciferase, luminescence, 20 h; Potency, µM (top dose mostly 53.6 µM), for inactives: at the top dose activity, negative = inhibition, hits mostly inhibitors; 3.5% of 310,000 active;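 further: Gal4-VP16 expression switched on by copper sulfate through the metallothionein promoter; nearly all actives have a fitted effect of over 50% in size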
DT40 TDP1 no CPT = qHTS for Inhibitors of human tyrosyl-DNA phosphodiesterase 1 (TDP1): qHTS in cells in absence of CPT; DT40 Tdp1-/- hTDP1 cells, no CPT, ATP luminescence, 48 h; Potency, µM (doses to about 46.2 µM), for inactives: top-dose activity change, negative = growth inhibition, usual class: inhibitors; 15% of 420,000 active; further: nearly all actives have a fitted effect of over 55% in size
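Camptothecin absent (DMSO only). Human TDP1-complemented DT40 knockout cells, 400 cells/well, 37 °C for minimum 48 hr; ATP measured via CellTiter-Glo, 30 min dark incubation, luminescence.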
TDP1 cell CPT = DT40-hTDP1 cell growth loss with CPT; chicken DT40 Tdp1-/-;hTDP1 cells + 20 nM CPT, ATP luminescence, 48 h; AID 686979; Potency, µM (highest dose often 46.2 µM), for inactives: at the highest dose activity change, negative = growth inhibition, most hits filed as inhibitors; 12% of 420,000 active; further: nearly all actives have a fitted effect of over 55% in size
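Cell growth measured by CellTiter-Glo luminescence after a minimum 48 h, 37 C compound exposure with 20 nM CPT in Tdp1-knockout DT40 cells stably expressing hTDP1, seeded 400/well; qHTS titration format.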
* hit, by the source's call; ? = inconclusive; · = no result shown; [ ] = dose if it differs, or a comment. The call rests on the fitted dose curve; in most records, active means well fitted curve in the direction sought with a large enough effect; inconclusive means small, poorly fitted or top-dose-only effect, or another doubt; inactive means no such curve, though single readings can be large; an effect the other way counts as inactive or inconclusive. On the % scale 0 is the no-effect control and ±100 the full control effect; potency means the concentration at half of the fitted maximal effect.

SMILES	TDP1 block	RORg inh	VP16 counter	DT40 TDP1 no CPT	TDP1 cell CPT
COc1ccc(C2c3[nH]c4ccccc4c3CCN2C(=O)CCC2CCCC2)cc1 (stereo not given)	5.4%	·	·	?	20.6µM*
N#Cc1ccc(/C=N/NC(=O)c2cc(-c3cccs3)nc3ccccc23)cc1	5.4%	12.0%	-6.0%	20.6µM*	9.2µM*
COCCCn1c(SCC(=O)Nc2cccc(C)n2)nnc1-c1ccco1	1.1%	-15.2%	-7.9%	-2.8%	-8.0%
CCCc1ccc(OCC(O)CN2CCN(c3ccccn3)CC2)cc1 (stereo not given)	7.0%	-6.7%	0.9%	13.4%	?
COc1ccc(N(C)C2=NS(=O)(=O)c3ccccc32)cc1	3.8%	-4.1%	-1.4%	2.59µM*	3.66µM*
Cc1ccc(-n2[nH]c(C)c(/C=C3/C=Nc4ccccc43)c2=O)cc1C	5.0%	-28.5%	-9.0%	-0.2%	-2.8%
CCn1c(SCC(=O)N2CCCCC2)nc(O)cc1=O	0.0%	30.5%	-7.7%	-15.6%	-1.2%
O=C(CSc1nc(Cc2ccccc2)nc2ccccc12)Nc1nc2c(s1)CCCC2	2.8%	?	?	?	?
Cc1ccc2nc(NC(=O)Cn3nc(C)c([N+](=O)[O-])c3C)sc2c1	2.2%	-6.4%	-8.1%	-18.6%	?
COc1ccc(N2CCN(C(=O)C(CC(C)C)NS(=O)(=O)c3ccc4nc(C)sc4c3)CC2)cc1 (stereo not given)	-1.2%	·	·	-82.3%	11.6µM*
Cc1cc(NC(=O)CS(=O)CC(=O)Nc2c(C)cccc2C)ccc1-n1cnnn1 (stereo not given)	8.1%	12.4%	-1.8%	0.6%	-0.5%
O=C(Nc1cc(S(=O)(=O)Nc2ccccc2Cl)ccc1O)c1cc2c(s1)CCCC2	-1.9%	26.6%	-9.1%	-24.7%	-16.3%
Cc1cc(C)n(-c2cc(C(C)(C)C)nc3c(-c4ccccc4)cnn23)n1	-1.4%	-28.6%	3.4%	?	-21.1%
C(/CCc1ccccc1)=N\Nc1nc2ccccc2[nH]1	11.4%	11.2µM*	-25.5%	18.4µM*	?
COc1ccc(-c2cc(C(=O)Nc3cccc(C(C)=O)c3)no2)cc1	2.3%	-12.9%	-9.7%	7.8%	1.5%
CCOc1ccc(C(=O)c2ccncc2)cc1	3.3%	7.6%	5.2%	1.8%	-1.8%
CCOC(=O)c1c(C)[nH]c(C)c1S(=O)(=O)NCCN1CCN(c2ccccc2F)CC1	5.9%	-17.6%	-2.7%	?	-24.5%
CCOC(=O)c1c(C)c(C(=O)NCc2ccc(OC)cc2)c(C)n1C	7.0%	20.3%	2.8%	-17.3%	0.4%
CSc1ccc(C(=O)C2CCCN(C(=O)c3ccc4c(c3)no[n+]4[O-])C2)cc1 (stereo not given)	·	-74.0%	?	13µM*	?
CCN(C(=O)/C=C/c1ccc2c(c1)OCO2)c1ccccc1	2.8%	37.2%	?	?	?
CCc1ccccc1NC(=O)N1CC(C)Sc2ccccc21 (stereo not given)	3.7%	·	·	?	20.6µM*
O=C(O)CSc1ccc2nnc(-c3cccnc3)n2n1	7.4%	1.1%	5.3%	-14.0%	?
CC(/C=N/NC(=O)c1ccccc1F)c1ccccc1 (stereo not given)	·	-10.9%	8.3%	22.0%	-11.0%
COc1cc(C(=O)Oc2ccc3ccc(O)cc3c2)cc(OC)c1OC	4.1%	?	-0.4%	?	-12.6%
CCN(CC)C(=O)CNC(=O)c1nn(-c2ccc(OC)c(Cl)c2)c(=O)c2ccccc12	·	7.9%	7.1%	-21.5%	-1.5%
SMILES	TDP1 block	RORg inh	VP16 counter	DT40 TDP1 no CPT	TDP1 cell CPT
Cc1ccc(S(=O)(=O)c2c(COC(=O)c3ccc(Cl)cc3)c(-c3ccccc3)nn2C)cc1	-2.0%	4.5%	5.4%	?	16.4µM*
Cc1ccc(S(=O)(=O)N2CCCCC2CCNC(=O)C(=O)NCc2cccnc2)cc1 (stereo not given)	0.2%	·	·	18.4µM*	20.6µM*
O=C(Nc1cc(SCCO)cc([N+](=O)[O-])c1)c1ccco1	3.1%	7.8%	-6.4%	?	-4.7%
CCc1c2ccccc2nn1-c1ccccc1C(=O)C(C)=O	3.8%	-10.2%	-4.2%	-3.4%	16.2%
Cc1c(/C=N/n2cnnc2)c2ccccc2n1CCOc1ccccc1	6.1%	-1.3%	-2.7%	?	?
COCCNC(=O)C1(C)CCN(Cc2ccc(C(C)C)cc2)C1 (stereo not given)	·	·	·	20.6µM*	?
O=C(CSc1ncnc2nc[nH]c12)c1ccccc1	2.1%	-43.9%	5.1%	?	-28.9%
COc1ccc(-c2sc(Nc3ccccc3)n[n+]2-c2ccccc2)cc1Br	·	·	·	14.6µM*	23.1µM*
CNC(=O)c1ccsc1NC(=O)c1sc2ccccc2c1Cl	-5.3%	37.8%	-1.6%	?	13µM*
COc1cc2nc(N3CCCN(C)CC3)nc(N(C)C)c2cc1OC	·	·	·	17.8µM*	?
Cn1c(=O)c2c(nc(N/N=C/c3cccnc3)n2Cc2ccccc2)n(C)c1=O	5.5%	37.7%	-15.3%	25.9µM*	11.6µM*
O=[N+]([O-])c1cc(-c2cnc3ccccc3n2)ccc1Oc1ccc(Br)cc1	0.0%	?	11.0%	13µM*	?
CC(=O)N1c2ccc(S(=O)(=O)NCCC(=O)NCCc3ccc(C)cc3)cc2CC1C (stereo not given)	0.9%	?	-28.2%	?	20.6µM*
COc1ccc(/C=N/N(C)C2=NS(=O)(=O)c3ccccc32)cc1	·	7.6%	18.5%	-4.3%	9.0%
O=C(c1cccc(Br)c1)N1CCN(c2cnn(-c3ccccc3)c(=O)c2Cl)CC1	-1.2%	11.6%	-12.7%	16.4µM*	?
O=C1CCN(Cc2ccc(O)cc2)CCN1[C@H](CO)Cc1ccccc1	·	-10.9%	-5.9%	8.3%	?
CCCCCCCCCC[n+]1ccc(/C=C/c2c[nH]c3ccccc23)c2ccccc21	·	·	·	2µM*	1.58µM*
CCNC(=O)C1(C)CCN(Cc2ccc(-c3ccccc3)cc2)C1 (stereo not given)	·	·	·	20.6µM*	?
CC1CC(C)CN(S(=O)(=O)c2cc3c(cc2Cl)NC(=O)CO3)C1 (stereo not given)	·	-6.6%	-1.4%	?	-17.9%
